Hits are enriched below; roughly 21% of the tested compounds scored in any of these assays.
Shiga inhibitor: blocks Shiga toxin action in Vero cells | Vero cells, Shiga toxin protein synthesis inhibition reporter | inhibition, % at 38.7 µM | hit rate 9.2% among 290,000 | AID 2315; in the data active = inhibition mostly above about 28%, no sharp cut-off; inactive = mostly below about 43%; also: 0% is about no effect
Pf growth 96h: P. falciparum growth inhibition at 96 hours. P. falciparum luciferase reporter growth, 96 h. Potency, µM (series often up to 28.7 µM), inactives show at the top dose activity change, negative = inhibition, most hits filed as inhibitors. hit rate 6.9% among 320,000. AID 504834; also: potency is read from the fitted curve at half-maximal effect; % is scaled to controls: 0 for no effect and ±100 for the full control effect
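Luminescence readout: decreased luciferase signal marks inhibited growth of reporter-expressing P. falciparum in infected red cells (2% hematocrit, 0.05% parasitemia final), exposed to compound two generations (96 h, 37 C, 5% CO2).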
SARS PLpro yeast: blocks SARS-CoV papain-like protease in a yeast assay. S. cerevisiae expressing SARS-CoV PLpro, growth rescue. Potency, µM (highest dose often 32.9 µM), for inactives: at the top dose activity, positive = growth rescue, most hits filed as activators. hit rate 0.19% among 330,000. AID 485353; calls by dose curve; also: potency is read from the fitted curve at half-maximal effect; 0% is about no effect; nearly all actives have a fitted effect of over 55% in size
NS1 function inh: influenza NS1 inhibition | Potency, µM (highest dose often 46.1 µM), for the others: at the highest dose activity, positive = more growth | hit rate 0.4% among 270,000; calls by dose curve; also: potency is read from the fitted curve at half-maximal effect; actives are rising curves; nearly all actives have a fitted effect of over 50% in size
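In this qHTS, NS1 from influenza A is expressed in budding yeast, where it slows growth. Cells are switched from glucose to 2% galactose medium (pH 6.0, -URA), treated with compound, and growth recovery is read at OD600.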
CHX counter: affects cycloheximide protein synthesis inhibition readout, counter-screen; max response, %; cell reporter, cycloheximide protein synthesis inhibition counterscreen; hit rate 12% among 300,000; in the data active = max response mostly above about 13%, no sharp cut-off; inactive = mostly below about 14%; also: read at 38.3 µM for the half of the compounds with a filed dose; 0% is about no effect
Pf growth 48h: inhibits P. falciparum growth in the first generation, 48 h. hit rate 5.9% among 310,000. Potency, µM (doses to about 28.7 µM), inactives show top-dose activity change, negative = inhibition, hits mostly inhibitors. P. falciparum luciferase growth in erythrocytes, 48 h; also: potency is read from the fitted curve at half-maximal effect; % is scaled to controls: 0 for no effect and ±100 for the full control effect
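Growth was read as firefly luciferase luminescence after a 48 h, 37 C, 5% CO2 exposure of compounds to reporter-bearing P. falciparum cultures (0.1% parasitemia, 2% hematocrit final) in Albumax-supplemented RPMI 1640.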
The depositor's hits bear a star; i = inactive; ? = inconclusive; . = no result given; ! = a repeat was not active. Unless noted, calls follow the shape of the dose curve; as a rule, active = well fitted inhibition curve with a large enough effect; inconclusive = small, poorly fitted or top-dose-only effect, or another doubt; inactive = no such curve, though single readings can be large or run the other way.

SMILES | Shiga inhibitor | Pf growth 96h | SARS PLpro yeast | NS1 function inh | CHX counter | Pf growth 48h
COC(=O)CN1C(=O)C(C)(C)Oc2ccc(C(=O)Nc3ccccc3F)cc21 | 6.4 | 34.4% | -2.1% | 4.6% | 14.2 | 10.8%
CCOC(=O)c1c(NC(=O)c2cc(CC(C)C)on2)sc(C(C)=O)c1C | 11.0 | -6.1% | 3.7% | -3.0% | -2.7 | -13.3%
O=C(N/N=C/c1cc(Cl)ccc1O)c1ccccc1Br | 27.3* | ? | -27.3% | . | 39.6* | 3.7µM*
S=c1nc[nH]c2c1sc1nc(N3CCOCC3)c3c(c12)CCCC3 | -8.0 | 28.2% | 1.2% | . | 2.1 | 20.6%
OC(COCCOc1ccc(Br)cc1)CN1CCCCC1 (stereo not drawn) | -7.1 | -42.2% | 1.6% | 6.9% | 0.5 | ?
O=[N+]([O-])c1cccc(NC(=S)NCCc2ccccc2)c1 | 60.2* | -33.0% | -66.5% | -29.5% | 39.4* | ?
CS(=O)(=O)c1ccc(Cl)c(NC(=O)CSc2nnc(-c3cccs3)n2N)c1 | . | -9.7% | 0.9% | . | . | ?
CCOC(=O)c1cc(-c2ccco2)nn1-c1ccc(C)cc1 | 7.9 | -3.9% | -6.3% | -13.9% | 8.0 | 0.0%
COc1ccccc1N1CCN(C2CCN(S(=O)(=O)c3ccc(C)cc3)CC2)CC1 | 11.5 | 4.15µM* | -0.4% | -3.4% | -1.2 | ?
Cc1onc(C(=O)Nc2ccccc2C(F)(F)F)c1[N+](=O)[O-] | -8.8 | -4.5% | 2.1% | 24.0% | 38.0 | 22.7%
O=C(CCCCCNc1nc(=S)[nH]c2ccccc12)NCc1ccccc1Cl | -10.0 | ? | 0.5% | 8.0% | -0.7 | ?
Cn1cnc2cc(NC(=O)c3ccco3)ccc21 | 78.8* | -1.2% | -1.7% | 1.0% | 24.9* | 201.2%
COc1cc2c(cc1OC)CN(Cc1cc(=O)oc3cc(C)c(Cl)cc13)CC2 | -2.3 | ? | 6.3% | -0.9% | -2.8 | 9.28µM*
O=[N+]([O-])c1ccc(Cl)c(/C=N/n2c(-c3ccncc3)n[nH]c2=S)c1 | -7.8 | -3.6% | -2.3% | 3.6% | -0.7 | -9.1%
CCN(CC)C(=O)CSc1nc2c(sc(=S)n2-c2ccccc2)c(=O)n1-c1ccc(OC)cc1OC | -4.7 | ? | 0.3% | 11.4% | -5.3 | 6.57µM*
COc1ccccc1C(=O)NCC(=O)NCC1(N2CCCCC2)CCCCC1 | . | 29.9% | 1.8% | . | . | 34.3%
CCN(CC)CCOC(c1ccccc1)c1ccc(C)cc1 (stereo not drawn) | 0.9 | ? | 6.5% | 5.8% | -1.6 | ?
COc1ccccc1N1CC(C(=O)NCC2COc3ccccc3O2)CC1=O (stereo not drawn) | . | . | 0.8% | . | . | .
CCc1ccc(/C(C)=N/NC(=O)c2ccccn2)cc1 | 45.9 | ? | 3.1% | . | 20.7* | 74.6%
COc1ccc(CNc2ccc(N3CCOCC3)cc2)cc1 | 73.5 | 57.2% | 5.5% | ? | 21.8* | -10.4%
CN1CCN(C(=O)c2cc(-c3cccc(Cl)c3)on2)CC1 | 41.5 | 11.4% | 7.4% | -9.0% | 33.8* | 65.7%
Cc1ccc(OCc2cc(C(=O)N(C)CCc3ccccn3)no2)cc1C | 108.6* | -19.5% | -3.2% | -14.1% | 82.9* | ?
O=C(CN1CCCC1)NN=C(c1ccccc1)c1ccccc1 | -5.0 | ? | 0.4% | 4.1% | -0.6 | 0.0%
C=CCn1c(SCC(=O)c2cccs2)nc2sc(CC)cc2c1=O | -15.4 | -13.0% | 0.4% | -3.8% | -3.2 | .
COc1ccc(CN(C)CC2CCCN(CCc3ccc(Cl)cc3)C2)cc1OC (stereo not drawn) | -19.2 | -10.1% | -1.3% | -14.1% | -2.5 | ?
SMILES | Shiga inhibitor | Pf growth 96h | SARS PLpro yeast | NS1 function inh | CHX counter | Pf growth 48h
FC(F)(F)c1cccc(N2CCN(c3nnnn3-c3ccccc3)CC2)c1 | -2.6 | -23.7% | -12.4% | -45.4% | -2.7 | -4.1%
CC(C)(C)c1nc(SCC(=O)Nc2nc3c(s2)CCCC3)c2ccccc2n1 | 4.2 | ? | -3.8% | -10.4% | -2.0 | 1.17µM*
CCCCc1nnc(NC(=O)C2CCCO2)s1 (stereo not drawn) | 53.3* | ? | -0.9% | -6.3% | 14.7* | 48.5%
O=C(CSc1nc2ccsc2c(=O)n1-c1ccc(Br)cc1)NCc1ccccc1 | 36.3 | . | . | . | 13.9 | .
CC1=CN2C(=N)/C(=C/c3ccco3)C(=O)N=C2S1 | 71.6* | 54.5% | -22.6% | 3.6% | 47.0* | 33.4%
Cc1cc(NS(=O)(=O)c2ccc(NC(=O)c3ccc(Cl)cc3[N+](=O)[O-])cc2)no1 | -12.4 | ? | -3.2% | 17.5% | 1.1 | -1.2%
S=c1nc(NCCc2ccccc2Cl)c2ccccc2[nH]1 | 30.9 | -7.3% | 1.3% | -3.2% | 26.2* | -35.9%
CC(=O)N1N=C(c2ccco2)CC1c1ccc(Br)cc1 (stereo not drawn) | 10.8 | 10.4µM* | 4.6% | 3.0% | 1.1 | 6.5%
N#C/C(=C/c1cn[nH]c1-c1ccc(Br)cc1)C(=O)O | -7.2 | -21.7% | 8.6% | . | 7.4 | 5.6%
COc1ccc(N=C2NC(=O)/C(=C\c3ccco3)S2)cc1 | 66.4* | -16.7% | -0.6% | . | 23.2* | ?
C/C(CC1CC2=C(CC1(C)C)C(C)(C)CCC2)=N\NC(N)=S (stereo not drawn) | 15.8 | 1.04µM* | 11.2µM* | -70.8% | -1.8 | .
C/C(=N\NC(=O)c1ccc(Cl)cc1)c1cccs1 | 57.2* | 87.3% | -7.6% | . | 18.7* | 199.7%
CCOC(=O)Cc1ccc(NC(=O)c2ccc([N+](=O)[O-])cc2)cc1 | 19.8 | 56.1% | -0.8% | -5.4% | -0.9 | -18.5%
CN(CC(=O)Nc1cccc([N+](=O)[O-])c1)S(=O)(=O)c1ccccc1 | 5.3 | 49.1% | -0.4% | 3.3% | -2.1 | 8.8%
N#CC(C#N)=Cc1c(N2CCN(c3ccccc3)CC2)nc2ccccn2c1=O | 82.3* | ? | -2.8% | 3.5% | 33.1* | .
CCOC(=O)C(SP(=S)(OC)OC)c1ccccc1 (stereo not drawn) | 2.3 | . | . | . | 5.8 | .
Cn1c(=O)[nH]c2nnc(-c3ccc(Cl)c(Cl)c3)nc2c1=O | 50.3* | 1.65µM* | 0.5% | -57.4% | 25.5* | ?
Cc1c(O)ccc(C(=O)CN2CCN(c3ccc(F)cc3)CC2)c1O | -5.2 | ? | 5.7% | -3.1% | 4.6 | 5.4%
CN(C)S(=O)(=O)c1ccc(NC(=O)CSc2nnc(-c3ccco3)n2N)cc1 | . | . | 3.1% | . | . | .
O=C(NC(Cc1ccccc1)C(=O)O)/C(=C\c1ccco1)NC(=O)c1ccc(Br)cc1 (stereo not drawn) | -9.3 | 45.8% | 3.3% | 17.3% | -2.1 | 17.5%
CCNS(=O)(=O)c1ccc(S(=O)(=O)N(Cc2ccccn2)C2CCCCC2)cc1 | -6.7 | 166.2% | 2.5% | -12.0% | -0.4 | ?
O=C(Nc1nc2ccccc2n1Cc1ccccc1)c1ccc(COc2ccccc2[N+](=O)[O-])o1 | -7.4 | ? | 5.1% | 29.8% | -0.5 | 1.85µM*
CC(C)(C)P(=O)(c1ccncc1)N1CCCC1 (stereo not drawn) | -5.9 | 0.738µM* | -1.6% | -3.2% | -3.4 | ?

Screens deposited in PubChem BioAssay by National Center for Advancing Translational Sciences (NCATS).
